According to PubChem BioAssay (Tox21):
Inconclusive results are not listed. Activity calls are given as the source filed them. Unless noted, calls come from the whole dose curve; as a rule, active = well fitted curve in the direction sought with a large enough effect in the repeat runs; inconclusive = weak or mixed curves; inactive = no such curve, though single readings can be large; an effect the other way counts as inactive or inconclusive.

Assays:
[1] = qHTS assay to identify small molecule agonists of the estrogen receptor alpha (ER-alpha) signaling pathway in the presence of an antagonist - cell viability counter screen (AID 1259386);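 note: series mostly up to about 92 µM; cells exposed to compounds for 22 h at 37 °C before the viability read; nearly all actives have a fitted effect of over 30% in size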
Summary of the method: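 VM7Luc4E2 cells (endogenous full-length ER-alpha, 4×ERE-luciferase) were held 5 days in phenol red-free medium with 10% charcoal-stripped FBS, plated, then given 10.0nM ICI-182,780 and compounds at 15 concentrations for 22hr at 37C; viability read by CellTiter-Fluor fluorescence.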

[2] = molecular target: Progesterone receptor (Homo sapiens) (UniProt P06401); assay: qHTS assay to identify small molecule agonists of the progesterone receptor (PR) signaling pathway (AID 1346784; calls by dose curve; note: nearly all actives have a fitted effect of over 30% in size)
Summary of the method: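 Agonist qHTS: compounds pinned onto 3,000 PR-UAS-bla HEK 293T cells per well in charcoal-stripped serum medium, 16hr at 37C, then beta-lactamase activity measured by LiveBLAzer FRET fluorescence after 2 hours at room temperature.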

[3] = qHTS assay to identify small molecule antagonists of the progesterone receptor (PR) signaling pathway - cell viability counter screen (AID 1346798); note: series mostly up to about 92 µM; nearly all actives have a fitted effect of over 50% in size
Summary of the method: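 Cytotoxicity read as CellTiter-Glo luminescence (30 min, room temperature) in the same wells as the beta-lactamase readout. HEK293T PR-UAS-bla cells in charcoal-stripped 2% FBS received compound and R5020, then 16 h at 37C, 5% CO2.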

[4] = qHTS assay to identify small molecule agonists of the progesterone receptor (PR) signaling pathway - cell viability counter screen (AID 1346799; calls by dose curve; note: nearly all actives have a fitted effect of over 45% in size; note: potency is the fitted concentration of half-maximal effect)
Summary of the method: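 Cytotoxicity measured by CellTiter-Glo luminescence (30 min, RT) in the same wells as the PR beta-lactamase agonist read. Those HEK293T cells had 16 h compound treatment at 37 C in 2% charcoal-stripped FBS medium.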

[5] = qHTS assay to identify small molecule agonists of the TGF-beta/Smad signaling pathway - cell viability counter screen (AID 1346829); note: top concentration of the series differs between compounds; nearly all actives have a fitted effect of over 45% in size
Summary of the method: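 Luminescence from CellTiter-Glo, read after a 30 min room-temperature incubation, gives cell viability of SBE-bla HEK 293T cells treated 5 hr with compounds at 37 C.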

[6] = qHTS assay to identify small molecule agonists of the TGF-beta/Smad signaling pathway (AID 1346859; active = well fitted activation curve with a large enough effect in the signal ratio in the repeat runs, not every such curve was filed as active; the % refers to the signal ratio; note: series mostly up to about 77 µM)
Summary of the method: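 Fluorescence (ex 405 nm; em 460 and 530 nm) was read 2 h after LiveBLAzer FRET substrate at RT. The preceding compound treatment of overnight-plated SBE-bla HEK293T cells lasted 5 h at 37 C.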

[7] = molecular target: Thyrotropin-releasing hormone receptor (Homo sapiens) (UniProt P34981); assay: qHTS assay to identify small molecule antagonists of the thyrotropin-releasing hormone receptor (TRHR) signaling pathway (AID 1346877; active = well fitted inhibition curve with a large enough effect in the repeat runs, not every such curve was filed as active; note: series mostly up to about 51 µM)
Summary of the method: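 TRHR-expressing HEK293 cells were seeded, cultured 18 h at 37 °C, then loaded with calcium dye for 2 h. Compounds were pre-incubated 5 min at room temperature before 1 nM TRH (final) was added, and kinetic fluorescence was recorded for 3 min.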

[8] = molecular target: Thyrotropin-releasing hormone receptor (Homo sapiens) (UniProt P34981); assay: qHTS assay to identify small molecule agonists of the thyrotropin-releasing hormone receptor (TRHR) signaling pathway (AID 1346891; calls by dose curve; note: series mostly up to about 58 µM)
Summary of the method: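 Agonist-mode intracellular calcium readout: kinetic fluorescence over 3 min at 1 s intervals after compound addition to TRHR-HEK293 cells (18 h seeded, 2 h dye-loaded at 37 C). Fifteen concentrations, triplicates.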

[9] = Human pregnane X receptor (PXR) small molecule agonists, qHTS cell viability counter screen (AID 1346977); note: nearly all actives have a fitted effect of over 50% in size; note: potency is the fitted concentration of half-maximal effect
Summary of the method: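 Same-well viability read: CellTiter-Fluor added after 23 hr compound exposure, fluorescence measured 1 hr later. Cells were PXR-Luc HepG2 seeded at 2,000/well in 5% charcoal-stripped FBS medium, rested 5 hr before dosing at 37 C.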

[10] = Caspase-3/7 induction in HepG2 cells by small molecules, qHTS assay (AID 1346978); note: nearly all actives have a fitted effect of over 15% in size
Summary of the method: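 Wild-type HepG2 cells (2,000/well) were settled 5 h at 37 C, 5% CO2, then exposed to compounds in DMSO for 17 h. Caspase-3/7 activity was read by luminescence 30 min after adding Caspase-Glo 3/7 reagent at room temperature.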

[11] = Caspase-3/7 induction in CHO-K1 cells by small molecules, qHTS cell viability counter screen (AID 1346979); note: nearly all actives have a fitted effect of over 35% in size; note: potency is the fitted concentration of half-maximal effect
Summary of the method: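 Cytotoxicity counter screen: CellTiter-Fluor added to compound-treated wild-type CHO-K1 cells at 16 h (37C, 5% CO2), fluorescence measured 1 h later; same wells as caspase-3/7 measurement.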

[12] = Caspase-3/7 induction in CHO-K1 cells by small molecules, qHTS assay (AID 1346980); note: nearly all actives have a fitted effect of over 15% in size
Summary of the method: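 Wild-type cells were seeded at 1,500 per well and settled 5 hr at 37 C, 5% CO2, then exposed to DMSO-dissolved compounds for 17 hr. Caspase-Glo 3/7 reagent was added, and luminescence was read after 30min at room temperature.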

[13] = Caspase-3/7 induction in HepG2 cells by small molecules, qHTS cell viability counter screen (AID 1346981); note: series mostly up to about 92 µM; nearly all actives have a fitted effect of over 30% in size
Summary of the method: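 Wild-type HepG2 cells (2,000/well) were allowed to settle for 5 hr at 37 C, 5% CO2, then dosed with compounds in DMSO by pin transfer. After 16 hr at 37 C, CellTiter-Fluor was added and fluorescence read 1 hr later.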

[14] = molecular target: Nuclear receptor subfamily 1 group I member 2 (Homo sapiens) (UniProt O75469); assay: Human pregnane X receptor (PXR) small molecule agonists, qHTS assay (AID 1346982); note: nearly all actives have a fitted effect of over 35% in size; note: potency is the fitted concentration of half-maximal effect
Summary of the method: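 PXR-Luc HepG2 cells (CYP3A4 promoter-driven luciferase) were seeded in medium with 5% charcoal-stripped FBS, left 5 hr at 37 C, then exposed to compounds in DMSO for 24 hr. Luminescence was read after ONE-Glo addition.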

[15] = qHTS assay to identify small molecule antagonists of the TGF-beta/Smad signaling pathway - cell viability counter screen (AID 1346824); note: nearly all actives have a fitted effect of over 50% in size
Summary of the method: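 SBE-bla HEK 293T cells were plated overnight at 37 C, then given compounds in DMSO plus TGF-beta1 (added as 0.25 ng/mL solution) for 5 hr. After the bla read, CellTiter-Glo was added to the same wells and luminescence read after 30 min at room temperature.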

[16] = molecular target: Nuclear receptor subfamily 1 group I member 2 (Rattus norvegicus) (UniProt Q9R1A7); assay: Rat pregnane X receptor (rPXR) activation by small molecules, qHTS assay (AID 1346983); details: rPXR luciferase reporter cells, One-Glo luminescence, 24 h; max activation: stronger effect = higher value; note: nearly all actives have a fitted effect of over 20% in size
Summary of the method: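 Cell-based rPXR luciferase reporter assay, 2,000 cells per well, rested 5hr at 37 C before compound addition in DMSO, then 24 hr at 37 C. One-Glo reagent was added and luminescence read after 30 min at room temperature.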

[17] = molecular target: Progesterone receptor (Homo sapiens) (UniProt P06401); assay: qHTS assay to identify small molecule antagonists of the progesterone receptor (PR) signaling pathway (AID 1346795; active = well fitted inhibition curve with a large enough effect in the signal ratio in the repeat runs, not every such curve was filed as active; the % refers to the signal ratio)
Summary of the method: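 Antagonist mode with agonist R5020 at 1 nM final and 16 hr incubation at 37C. Reporter was beta-lactamase driven by UAS in HEK293T (PR-UAS-bla), 2% charcoal-stripped serum; signal from LiveBLAzer FRET substrate, 2 hr at room temperature.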

[18] = molecular target: Nuclear receptor subfamily 1 group I member 2 (Homo sapiens) (UniProt O75469); assay: CYP3A4 induction through human pregnane X receptor (PXR) by small molecules, qHTS assay (AID 1346984); note: nearly all actives have a fitted effect of over 40% in size
Summary of the method: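 DPX-2 cells (HepG2 co-transfected with PXR and CYP3A4 promoter-luciferase) treated with compounds 24 h at 37C; luciferin-IPA CYP3A4 substrate 3uM final added for 3 h, then One-Glo; luminescence read. qHTS format.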

[19] = molecular target: Nuclear receptor subfamily 1 group I member 2 (Homo sapiens) (UniProt O75469); assay: Human pregnane X receptor (PXR) activation by small molecules, qHTS assay (AID 1346985); note: nearly all actives have a fitted effect of over 40% in size
Summary of the method: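 DPX-2 cells (HepG2 co-transfected with a PXR response element and a CYP3A4-promoter luciferase construct) were seeded at 2,000 per well, rested 5 hr at 37C, then exposed to DMSO-dissolved compounds for 24 hr. Activation was read as luciferase luminescence.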
% is set by controls: 0 for no effect and ±100 for the full control effect.

Sequence of Progesterone receptor (Homo sapiens) (P06401 whole entry, looked up): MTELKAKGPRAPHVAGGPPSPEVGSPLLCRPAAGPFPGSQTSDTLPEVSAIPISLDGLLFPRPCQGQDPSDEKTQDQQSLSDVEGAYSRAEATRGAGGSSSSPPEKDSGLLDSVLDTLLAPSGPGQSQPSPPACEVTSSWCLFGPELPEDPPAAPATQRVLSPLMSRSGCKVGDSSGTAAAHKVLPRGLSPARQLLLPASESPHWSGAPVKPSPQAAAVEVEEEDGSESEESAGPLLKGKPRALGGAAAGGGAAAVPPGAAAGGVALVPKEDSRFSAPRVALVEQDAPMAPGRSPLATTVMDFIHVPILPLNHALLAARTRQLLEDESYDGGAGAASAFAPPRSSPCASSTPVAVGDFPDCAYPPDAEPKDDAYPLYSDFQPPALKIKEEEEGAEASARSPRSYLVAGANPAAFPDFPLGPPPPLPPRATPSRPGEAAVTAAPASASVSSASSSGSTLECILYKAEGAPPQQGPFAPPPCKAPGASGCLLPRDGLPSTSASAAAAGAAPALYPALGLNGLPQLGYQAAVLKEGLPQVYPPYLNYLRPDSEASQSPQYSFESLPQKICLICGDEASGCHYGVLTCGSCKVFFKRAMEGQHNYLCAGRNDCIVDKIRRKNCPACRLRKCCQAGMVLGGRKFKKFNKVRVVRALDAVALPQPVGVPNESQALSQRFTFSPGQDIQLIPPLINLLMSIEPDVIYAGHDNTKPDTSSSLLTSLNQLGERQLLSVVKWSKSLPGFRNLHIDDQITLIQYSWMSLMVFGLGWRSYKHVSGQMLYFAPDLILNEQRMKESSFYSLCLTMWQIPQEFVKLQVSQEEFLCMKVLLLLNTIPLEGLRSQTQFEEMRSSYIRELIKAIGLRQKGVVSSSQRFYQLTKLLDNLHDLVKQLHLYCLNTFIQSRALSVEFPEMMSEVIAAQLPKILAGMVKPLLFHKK
Sequence of Nuclear receptor subfamily 1 group I member 2 (Homo sapiens) (O75469 whole entry, looked up): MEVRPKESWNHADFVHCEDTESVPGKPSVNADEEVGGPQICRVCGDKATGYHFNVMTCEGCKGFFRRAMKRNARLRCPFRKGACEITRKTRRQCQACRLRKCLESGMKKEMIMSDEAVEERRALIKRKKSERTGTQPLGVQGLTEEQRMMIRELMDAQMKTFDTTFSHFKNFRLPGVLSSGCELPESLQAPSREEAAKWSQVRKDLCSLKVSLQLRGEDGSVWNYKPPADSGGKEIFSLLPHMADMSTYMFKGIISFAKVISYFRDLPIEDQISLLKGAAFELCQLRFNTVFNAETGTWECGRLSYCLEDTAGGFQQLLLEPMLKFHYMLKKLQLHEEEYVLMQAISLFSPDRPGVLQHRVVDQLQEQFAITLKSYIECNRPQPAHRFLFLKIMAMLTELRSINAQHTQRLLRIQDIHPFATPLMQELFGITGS
Sequence of Nuclear receptor subfamily 1 group I member 2 (Rattus norvegicus) (Q9R1A7 whole entry, looked up): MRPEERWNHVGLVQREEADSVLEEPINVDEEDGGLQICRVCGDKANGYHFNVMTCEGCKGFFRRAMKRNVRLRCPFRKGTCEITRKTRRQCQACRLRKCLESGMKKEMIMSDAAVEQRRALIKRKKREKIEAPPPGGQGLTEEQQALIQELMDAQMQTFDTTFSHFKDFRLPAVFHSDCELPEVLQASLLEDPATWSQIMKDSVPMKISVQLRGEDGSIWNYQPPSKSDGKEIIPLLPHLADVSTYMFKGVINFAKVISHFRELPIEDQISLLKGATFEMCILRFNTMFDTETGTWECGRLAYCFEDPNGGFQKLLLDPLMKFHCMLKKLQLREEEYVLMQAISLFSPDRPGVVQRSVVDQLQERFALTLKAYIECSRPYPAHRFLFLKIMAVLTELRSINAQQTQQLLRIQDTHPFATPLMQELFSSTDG
Sequence of Thyrotropin-releasing hormone receptor (Homo sapiens) (P34981 whole entry, looked up): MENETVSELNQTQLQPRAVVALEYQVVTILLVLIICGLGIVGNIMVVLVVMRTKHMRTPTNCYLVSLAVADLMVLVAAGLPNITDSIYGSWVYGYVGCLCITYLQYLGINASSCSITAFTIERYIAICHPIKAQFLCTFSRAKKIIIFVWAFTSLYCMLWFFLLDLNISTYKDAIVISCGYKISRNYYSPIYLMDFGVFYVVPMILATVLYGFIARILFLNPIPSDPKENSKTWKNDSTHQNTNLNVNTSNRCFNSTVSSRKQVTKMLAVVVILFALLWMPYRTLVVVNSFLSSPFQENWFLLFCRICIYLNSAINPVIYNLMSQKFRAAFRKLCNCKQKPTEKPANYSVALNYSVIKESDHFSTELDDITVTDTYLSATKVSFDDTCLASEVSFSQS

CCCc1ccc(OC)cc1
inactive: Potency [1] | Potency [2] | Potency [3] | Potency [4] | outcome [5] | outcome [6] | outcome [7] | outcome [8] | Potency [9] | Potency [10] | Potency [11] | Potency [12] | Potency [13] | Potency [14]

Cc1ccc(NC(=O)c2ccc(CN3CCN(C)CC3)cc2)cc1Nc1nccc(-c2cccnc2)n1
inactive: outcome [15] | outcome [5] | Potency [10] | Potency [12] | max activation [16] -10.6%
active: Potency [9] 23.7 µM

O=C(O)CCc1nc2ccccc2[nH]1
inactive: Potency [2] | Potency [17] | Potency [3] | Potency [4] | outcome [5] | outcome [6] | outcome [7] | outcome [8] | Potency [9] | Potency [10] | Potency [12] | Potency [13] | Potency [14]

CC(C)=CCC/C(C)=C/C=N/O
inactive: Potency [1] | Potency [2] | outcome [15] | outcome [6] | outcome [7] | outcome [8] | Potency [9] | Potency [10] | Potency [11] | Potency [12] | Potency [13]
active: Potency [14] 34.4 µM

COC(=O)/C=C/C(C)=C\C=C\C(C)=C\C=C\C=C(C)\C=C\C=C(C)\C=C\C(=O)O
inactive: Potency [1] | Potency [2] | Potency [17] | Potency [4] | outcome [15] | outcome [5] | outcome [7] | outcome [8] | Potency [9] | Potency [10] | Potency [11] | Potency [12] | Potency [13]
active: Potency [14] 54.5 µM

CC(CC(C#N)(c1ccccc1)C(C)C)N(C)C (centres undefined)
inactive: Potency [1] | Potency [2] | Potency [17] | Potency [4] | outcome [15] | outcome [5] | outcome [6] | Potency [11] | Potency [13] | Potency [14]

CCCN(C1CCN(C(=O)C2CCNCC2)CC1)[C@@H]1CCc2ccc(OC)cc2C1
inactive: Potency [1] | Potency [17] | Potency [3] | outcome [15] | outcome [5] | outcome [6] | Potency [10] | Potency [11] | Potency [12] | Potency [13] | Potency [14]

CCCCCC1CCC(=O)O1 (centres undefined)
inactive: Potency [1] | Potency [2] | Potency [17] | outcome [15] | outcome [5] | outcome [6] | outcome [7] | outcome [8] | Potency [9] | Potency [11] | Potency [12] | Potency [13] | Potency [14]

Cc1nc2sccn2c(=O)c1CCN1CCC(=C(c2ccc(F)cc2)c2ccc(F)cc2)CC1
active: Potency [4] 29.8 µM
inactive: Potency [1] | Potency [3] | outcome [15] | outcome [5] | Potency [11] | Potency [12] | Potency [13] | Potency [14]

C/C=C1\[C@H]2C=C(C)C[C@]1(N)c1ccc(=O)[nH]c1C2
inactive: Potency [1] | Potency [17] | Potency [4] | outcome [15] | outcome [5] | outcome [7] | outcome [8] | Potency [9] | Potency [10] | Potency [11] | Potency [12] | Potency [13] | Potency [14] | max activation [16] -1.47% | Potency [18] | Potency [19]

O=C(Cl)c1cc(Cl)cc(Cl)c1
inactive: Potency [1] | Potency [17] | Potency [3] | Potency [4] | outcome [15] | outcome [5] | outcome [6] | outcome [7] | outcome [8] | Potency [9] | Potency [10] | Potency [11] | Potency [12] | Potency [13] | Potency [14]

NC(=O)c1ccccc1C(N)=O
inactive: Potency [1] | Potency [17] | Potency [3] | outcome [15] | outcome [5] | outcome [7] | outcome [8] | Potency [9] | Potency [10] | Potency [12] | Potency [13] | Potency [14]

CCC(=O)O[C@]1(C(=O)COC)[C@@H](C)C[C@H]2[C@@H]3CCC4=CC(=O)C=C[C@]4(C)C3(F)[C@@H](O)C[C@@]21C (some centres undefined)
inactive: Potency [1] | Potency [17] | Potency [3] | Potency [9] | Potency [11] | Potency [12] | Potency [13]
active: Potency [14] 16.8 µM

CCCCCCCCCCCCCCCCN
inactive: Potency [1] | Potency [17] | Potency [3] | outcome [15] | outcome [5] | outcome [6] | outcome [7] | outcome [8] | Potency [9] | Potency [10] | Potency [11] | Potency [12] | Potency [13] | Potency [14] | max activation [16] -4.68% | Potency [18] | Potency [19]

O=Cc1ccc(Cl)c([N+](=O)[O-])c1
inactive: Potency [1] | Potency [4] | outcome [15] | outcome [5] | outcome [6] | outcome [7] | outcome [8] | Potency [9] | Potency [13] | Potency [14]
active: Potency [11] 68.6 µM

Nc1ccccc1Nc1ccccc1
active: Potency [9] 30.7 µM | Potency [11] 27.4 µM | Potency [14] 19.4 µM
inactive: Potency [2] | Potency [4] | outcome [15] | outcome [5] | outcome [8] | Potency [10] | Potency [12]

S=c1[nH][nH]c(=S)s1
inactive: Potency [1] | Potency [17] | Potency [3] | Potency [4] | outcome [15] | outcome [5] | outcome [6] | outcome [7] | outcome [8] | Potency [10] | Potency [11] | Potency [13] | Potency [14]

[O-][n+]1ccc(Cl)cc1
inactive: Potency [1] | Potency [2] | Potency [17] | Potency [4] | outcome [15] | outcome [5] | Potency [9] | Potency [10] | Potency [11] | Potency [12] | Potency [13] | Potency [14]

SCCOCCOCCS
active: Potency [14] 4.86 µM
inactive: Potency [1] | Potency [17] | Potency [3] | Potency [4] | outcome [15] | outcome [5] | outcome [6] | outcome [7] | outcome [8] | Potency [9] | Potency [11] | Potency [12] | Potency [13]

CC/C=C/CCO
inactive: Potency [1] | Potency [17] | outcome [15] | outcome [5] | outcome [6] | outcome [7] | outcome [8] | Potency [9] | Potency [10] | Potency [11] | Potency [12] | Potency [13] | Potency [14]
active: Potency [4] 19.7 µM
